# According to PubChem BioAssay (NCATS):
# Inconclusive results are not listed. Where a call stands in place of a potency, no number is given. Calls of active or inactive are those of the source. Calls come from the whole dose curve; as a rule, active = well fitted curve in the direction sought with a large enough effect; inconclusive = small, poorly fitted or top-dose-only effect, or another doubt; inactive = no such curve, though single readings can be large; an effect the other way counts as inactive or inconclusive.
# How the values were obtained:
# [1] = qHTS of pediatric cancer cell lines to identify multiple opportunities for drug repurposing: Primary screen for RD cells (AID 1347104); note: nearly all actives have a fitted effect of over 55% in size
# Summary of the method: (§1)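 CRCs from 8- or 11-point titrations (lowest final 0.59 nM NPC, 0.78 nM MIPE). Cell viability: CellTiter-Glo after 48 h incubation, 15 min room-temperature development, luminescence imaging.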
# [2] = qHTS of pediatric cancer cell lines to identify multiple opportunities for drug repurposing: Primary screen for MG 63 (6-TG R) cells (AID 1347105); note: nearly all actives have a fitted effect of over 50% in size; note: potency is the fitted concentration of half-maximal effect
# Summary of the method: as §1
# [3] = qHTS of pediatric cancer cell lines to identify multiple opportunities for drug repurposing: Primary screen for control Hh wild type fibroblast cells (AID 1347106);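 note: series mostly up to about 46 µM; a drop in luminescence marks cytotoxicity and a rise apparent proliferation; nearly all actives have a fitted effect of over 55% in size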
# Summary of the method: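 Viability after 48 h compound treatment at 37C, 500-1,000 cells/well, read as ATP luminescence with CellTiter-Glo. Primary screens used 11-point (MIPE, 0.78 nM-46 µM) or 8-point (NPC, 0.59 nM-46 µM) final concentrations; follow-up screens used 11-point dilutions.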
# [4] = qHTS of pediatric cancer cell lines to identify multiple opportunities for drug repurposing: Primary screen for Rh30 cells (AID 1347107); note: series mostly up to about 46 µM; nearly all actives have a fitted effect of over 75% in size
# Summary of the method: (§2)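 Cells (500-1,000/well) rested 5 h, then received compounds for 48 h; metabolically active cells were measured by CellTiter-Glo luminescence. Final concentrations spanned up to 46 µM (MIPE, 11-point) or 0.59 nM-46 µM (NPC, 8-point) in primary screens, 11-point in follow-ups.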
# [5] = qHTS of pediatric cancer cell lines to identify multiple opportunities for drug repurposing: Primary screen for Rh41 cells (AID 1347108);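 note: series mostly up to about 46 µM; luminescence drop marks cytotoxic hits; nearly all actives have a fitted effect of over 70% in size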
# Summary of the method: as §1
# [6] = qHTS of pediatric cancer cell lines to identify multiple opportunities for drug repurposing: Confirmatory screen for NB1643 cells (AID 1347109); note: nearly all actives have a fitted effect of over 45% in size; note: potency is the fitted concentration of half-maximal effect
# Summary of the method: as §2
# [7] = qHTS of pediatric cancer cell lines to identify multiple opportunities for drug repurposing: Confirmatory screen for SK-N-MC cells (AID 1347111);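 note: cells exposed to compound for 48 h before the readout; nearly all actives have a fitted effect of over 70% in size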; note: potency is the fitted concentration of half-maximal effect
# Summary of the method: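 Seed 500-1,000 cells/well; rest 5 h at 37 degrees C. Pin-transfer compounds, 11-point titration. Incubate 48 h. Add CellTiter-Glo, 15 min RT, read luminescence.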
# [8] = qHTS of pediatric cancer cell lines to identify multiple opportunities for drug repurposing: Confirmatory screen for BT-12 cells (AID 1347112); note: nearly all actives have a fitted effect of over 55% in size
# Summary of the method: as §2
# [9] = qHTS of pediatric cancer cell lines to identify multiple opportunities for drug repurposing: Confirmatory screen for LAN-5 cells (AID 1347113); note: nearly all actives have a fitted effect of over 65% in size; note: potency is the fitted concentration of half-maximal effect
# Summary of the method: as §2
# [10] = qHTS of pediatric cancer cell lines to identify multiple opportunities for drug repurposing: Confirmatory screen for NB-EBc1 cells (AID 1347115);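 note: cells exposed to compound for 48 h before the viability read; nearly all actives have a fitted effect of over 45% in size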
# Summary of the method: as §2
SMILES,Potency [1],Potency [2],Potency [3],Potency [4],Potency [5],Potency [6],Potency [7],Potency [8],Potency [9],Potency [10]
O=C(NCCc1c[nH]c2ccccc12)c1cccnc1,inactive,inactive,inactive,inactive,inactive,,,,,
CCOCCn1c(N2CCCN(C)CC2)nc2ccccc21,inactive,inactive,inactive,inactive,inactive,,,,,
CN1CCC(OC(c2ccccc2)c2ccccc2)CC1,inactive,inactive,inactive,inactive,inactive,,,,,
CC(=O)OCC(=O)[C@H]1CC[C@H]2[C@@H]3CCC4=CC(=O)CC[C@]4(C)[C@H]3CC[C@]12C,inactive,inactive,inactive,inactive,inactive,,,,,
COc1ccccc1N1CCN(CCCCNC(=O)c2ccc(-c3ccc(C(C)=O)cc3)cc2)CC1,inactive,inactive,inactive,inactive,inactive,,,,,
Cc1c[nH]c2ccccc12,inactive,inactive,inactive,inactive,inactive,,,,,
CCC1NC(=O)c2cc(S(N)(=O)=O)c(Cl)cc2N1 (stereo not drawn),inactive,inactive,inactive,inactive,inactive,,,,,
C#C[C@]1(O)CC[C@H]2[C@@H]3[C@H](C)CC4=C(CCC(=O)C4)[C@H]3CC[C@@]21C,inactive,inactive,inactive,inactive,inactive,,,,,
C/C=C/C=N/NC(=O)c1ccncc1,inactive,inactive,inactive,inactive,inactive,,,,,
CC(=O)Oc1ccc(C)cc1,inactive,inactive,inactive,inactive,inactive,,,,,
c1ccc(CC2=NCCN2)cc1,inactive,inactive,inactive,inactive,inactive,,,,,
CCCCCCCC/C=C\CCCCCCCCN,inactive,inactive,inactive,inactive,inactive,,,,,
C=C1c2cccc(O)c2C(O)=C2C(=O)[C@]3(O)C(O)=C(C(N)=O)C(=O)[C@@H](N(C)C)[C@@H]3[C@@H](O)[C@H]12,inactive,inactive,inactive,inactive,inactive,,,,,
CC(=O)O[C@H]1C[C@@H]2CC[C@@H]3[C@H](CC[C@@]4(C)[C@H]3C[C@H]([N+]3(C)CCCCC3)[C@@H]4OC(C)=O)[C@@]2(C)C[C@@H]1N1CCCCC1,inactive,inactive,inactive,inactive,inactive,,,,,
COc1cc(C(=O)N2CCCCCCC2)cc(OC)c1OC,inactive,inactive,inactive,inactive,inactive,,,,,
CN(CCCN1c2ccccc2CCc2ccccc21)CC(=O)c1ccc(Cl)cc1,inactive,inactive,inactive,inactive,inactive,,,,,
CC(C)NCC(O)c1ccc2ccccc2c1 (stereo not drawn),inactive,inactive,inactive,inactive,inactive,,,,,
CCCCCCCCCCCCCC(=O)OC(C)C,inactive,inactive,inactive,inactive,inactive,,,,,
CC(O)Cn1cnc2c1c(=O)n(C)c(=O)n2C (stereo not drawn),inactive,inactive,inactive,inactive,inactive,,,,,
NS(=O)(=O)c1cc(C(=O)O)cc(N2CCCC2)c1Oc1ccccc1,inactive,inactive,inactive,inactive,inactive,,,,,
C=CCN1CCc2nc(N)sc2CC1,inactive,inactive,inactive,inactive,inactive,,,,,
CC(C)CCCC(C)N (stereo not drawn),inactive,inactive,inactive,inactive,inactive,,,,,
OC1C(O)C(O)C(O)C(O)C1O (stereo not drawn),inactive,inactive,inactive,inactive,inactive,,,,,
O=C(NC1CCN(CCc2c[nH]c3ccccc23)CC1)c1ccccc1,inactive,inactive,inactive,inactive,inactive,,,,,

SMILES,Potency [1],Potency [2],Potency [3],Potency [4],Potency [5],Potency [6],Potency [7],Potency [8],Potency [9],Potency [10]
CCN(CC)CCOC(=O)C1(c2ccccc2)CCCC1,inactive,inactive,inactive,inactive,inactive,,,,,
CC(=O)O[C@]1(C(C)=O)CC[C@H]2[C@@H]3C=C(C)C4=CC(=O)CC[C@]4(C)[C@H]3CC[C@@]21C,inactive,inactive,inactive,inactive,inactive,,,,,
OC[C@H]1O[C@@H]2O[C@H]3[C@H](O)[C@@H](O)[C@@H](O[C@H]4[C@H](O)[C@@H](O)[C@@H](O[C@H]5[C@H](O)[C@@H](O)[C@@H](O[C@H]6[C@H](O)[C@@H](O)[C@@H](O[C@H]7[C@H](O)[C@@H](O)[C@@H](O[C@H]8[C@H](O)[C@@H](O)[C@@H](O[C@H]1[C@H](O)[C@H]2O)O[C@@H]8CO)O[C@@H]7CO)O[C@@H]6CO)O[C@@H]5CO)O[C@@H]4CO)O[C@@H]3CO,inactive,inactive,inactive,inactive,inactive,,,,,
Cc1cc(NS(=O)(=O)c2ccc(N)cc2)nc(C)n1,inactive,inactive,inactive,inactive,inactive,,,,,
FC1(F)C(F)(F)C(F)(F)C2(F)C(F)(F)C(F)(F)C(F)(F)C(F)(F)C2(F)C1(F)F (stereo not drawn),inactive,inactive,inactive,inactive,inactive,,,,,
O=C(Nc1cccc(C2=NCCN2)c1)Nc1cccc(C2=NCCN2)c1,inactive,inactive,inactive,inactive,inactive,,,,,
COc1ccc(-c2cc(C(F)F)nn2-c2ccc(S(N)(=O)=O)cc2)cc1F,inactive,inactive,inactive,inactive,inactive,,,,,
O=C(Nc1ccc([N+](=O)[O-])cc1)Nc1ccc([N+](=O)[O-])cc1,inactive,inactive,inactive,inactive,inactive,,,,,
O=C(O)c1ccc(S(=O)(=O)N(Cl)Cl)cc1,inactive,inactive,inactive,inactive,inactive,,,,,
Cc1cccc(C)c1NC(=O)CN1CCCC1,inactive,inactive,inactive,inactive,inactive,,,,,
Cc1cc2c(OCC(CNC(C)(C)C)OC(=O)c3ccccc3)cccc2[nH]1 (stereo not drawn),inactive,inactive,inactive,inactive,inactive,,,,,
COc1ccc(C(=O)c2ccccc2)c(O)c1,inactive,inactive,inactive,inactive,inactive,inactive,inactive,inactive,inactive,inactive
Cc1ccc(S(=O)(=O)NC(=O)NC2CCCC2)cc1,inactive,inactive,inactive,inactive,inactive,,,,,
COc1cc(C(=O)NCc2ccc(OCCN(C)C)cc2)cc(OC)c1OC,inactive,inactive,inactive,inactive,inactive,,,,,
Nc1nc(Cl)nc2c1ncn2[C@@H]1O[C@H](CO)[C@@H](O)[C@@H]1F,inactive,0.841 µM (active),inactive,inactive,inactive,1.47 µM (active),0.0928 µM (active),,1.65 µM (active),
COc1cc(N)c(Cl)cc1C(=O)NC1CCN(Cc2ccccc2)CC1,inactive,inactive,inactive,inactive,inactive,,,,,
O=S(=O)(O)c1ccc(O)cc1,inactive,inactive,inactive,inactive,inactive,,,,,
CC(C)(C)NCC(O)COc1cccc2c1C[C@H](O)[C@H](O)C2 (stereo partly drawn),inactive,inactive,inactive,inactive,inactive,,,,,
OCCOCCN1CCN(C2=Nc3ccccc3Sc3ccccc32)CC1,inactive,inactive,inactive,inactive,inactive,,,,,
OC(C#CCN1CCCC1)(c1ccccc1)c1ccccc1,inactive,inactive,inactive,inactive,inactive,,,,,
CC(=O)Nc1ncc([N+](=O)[O-])s1,inactive,inactive,inactive,inactive,inactive,,,,,
CCCCC(CC)CN1CN(CC(CC)CCCC)CC(C)(N)C1 (stereo not drawn),inactive,inactive,inactive,inactive,inactive,,,,,
C[N+]1(CC2COC(c3ccccc3)(C3CCCCC3)O2)CCCCC1 (stereo not drawn),inactive,inactive,inactive,inactive,inactive,,,,,
